We go through 7 compounds from PubChem BioAssay (Tox21).

Several values for one entry are separate records, joined by “and”; a condition that tells them apart may be missing. Identical values can stand only once. Unmarked numbers belong to inactive results. Records with an inconclusive call do not appear. Activity calls are given as the source filed them. Unless noted, the call rests on the fitted dose curve; in most records, active means well fitted curve in the direction sought with a large enough effect in the repeat runs; inconclusive means weak or mixed curves; inactive means no such curve, though single readings can be large; an effect the other way counts as inactive or inconclusive.

Assay [1] is described as follows: qHTS assay for small molecules that induce genotoxicity in human embryonic kidney cells expressing luciferase-tagged ATAD5 (AID 651632). Further: nearly all actives have a fitted effect of over 15% in size. The essentials: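 Cells were seeded at 2,000 per well, dosed with compound, and incubated 16 hr at 37C in 5% CO2. Luciferase activity was then quantified after a 30 min room-temperature incubation with Amplite.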
A short description of assay [2]: qHTS assay for small molecules that induce genotoxicity in human embryonic kidney cells expressing luciferase-tagged ATAD5 - cell viability (AID 651634; calls by dose curve; further: nearly all actives have a fitted effect of over 25% in size; further: potency means the concentration at half of the fitted maximal effect). The essentials: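 Cells (HEK293T, luciferase-tagged ATAD5) are seeded at 2,000 per well, dosed with compound or DMSO vehicle, and incubated 15.5 hr at 37C and 5% CO2. CellTiter-Fluor is added for 30 min before fluorescence is measured.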

A short description of assay [3]: qHTS assay for small molecule disruptors of the mitochondrial membrane potential (AID 720635). Further: potency means the concentration at half of the fitted maximal effect. The essentials:
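HepG2 cells (2,000/well) attached overnight at 37C, then took compound for 1 hr at 37C, 5% CO2. Mito-MPS dye was added for 30 min; fluorescence was read at 490/535 nm (monomers) and 540/590 nm (aggregates).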

Assay [4] is described as follows: qHTS assay to test for compound auto fluorescence at 590 nm (red) in HepG2 cells (AID 720674). The gist of the method:
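Rose Bengal sodium served as the red fluorophore standard. HepG2 monolayers (overnight attachment, MEM with 10% FBS) were exposed to test compounds for 1 hr at 37 C and read at Ex 540/Em 590 nm.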

Assay [5] can be described thus: qHTS assay to test for compound auto fluorescence at 535 nm (green) in HepG2 cells (AID 720675).
Assay [6] can be described thus: qHTS assay to test for compound auto fluorescence at 460 nm (blue) in HEK293 cells (AID 720678). The gist of the method:
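Triamterene serves as the blue fluorophore standard. Compound signal at 405/460 nm is read in HEK293 wells (2,000 cells, 10% dialyzed FBS) after overnight treatment at 37C.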

Assay [7] is described as follows: qHTS assay to test for compound auto fluorescence at 590 nm (red) in HEK293 cells (AID 720679). The essentials:
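We plated HEK293 cells in 10% dialyzed FBS medium, let them adhere for 4-5 hr, then added 23 nL compound. Overnight at 37C and 5% CO2 preceded fluorescence measurement at 540/590nm.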

Assay [8] can be described thus: qHTS assay to test for compound auto fluorescence at 535 nm (green) in HEK293 cells (AID 720680).
Assay [9] can be described thus: qHTS assay to test for compound auto fluorescence at 460 nm (blue) in HEK293 cell free culture (AID 720681). The gist of the method:
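Test compounds were pinned into cell-free culture medium (DMEM with 10% FBS) and fluorescence was read directly at Ex/Em 405/460 nm. Signals were expressed as fluorescence equivalents of triamterene, with DMSO vehicle as control.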

The nature of assay [10]: qHTS assay to test for compound auto fluorescence at 535 nm (green) in HEK293 cell free culture (AID 720682). The gist of the method: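 Cell-free medium (DMEM, 10% FBS) receives compound or DMSO by pintool. Plate read directly at Ex 485/Em 535 nm. Signal converted to fluorescein equivalency.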
A short description of assay [11]: qHTS assay to test for compound auto fluorescence at 590 nm (red) in HEK293 cell free culture (AID 720683). The essentials:
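Tox21 10K library compounds were pinned into cell-free DMEM with 10% FBS and fluorescence was read at excitation 540 nm. Activity is expressed as Rose Bengal sodium equivalency.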

A short description of assay [12]: qHTS assay to test for compound auto fluorescence at 460 nm (blue) in HepG2 cell free culture (AID 720685). The essentials: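 Cell-free plates of MEM plus 10% FBS received 23 nL compound or DMSO vehicle; blue-channel (405/460 nm) intensity scored against triamterene as reference fluorophore.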
The nature of assay [13]: qHTS assay to test for compound auto fluorescence at 535 nm (green) in HepG2 cell free culture (AID 720686).
The nature of assay [14]: qHTS assay to test for compound auto fluorescence at 460 nm (blue) in HepG2 cells (AID 720687). The essentials:
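Cells (2,000/well in MEM with 10% FBS) attached overnight at 37 C, then were exposed to compound or DMSO for 1 hr at 37 C, 5% CO2. Fluorescence read at Ex/Em 405/460 nm, expressed as triamterene-equivalent signal.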

For assay [15], the target named is Glucocorticoid receptor (Homo sapiens) (UniProt P04150). The experiment in a line: qHTS assay to identify small molecule agonists of the glucocorticoid receptor (GR) signaling pathway (AID 720691; active means well fitted activation curve with a large enough effect in the signal ratio in the repeat runs, not every such curve was filed as active; the % refers to the signal ratio). The gist of the method:
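Steps: seed GR-bla HeLa cells, incubate 4 h at 37 C/5% CO2; pin-transfer DMSO-dissolved compounds; incubate 18 h at 37 C; add LiveBLAzer B/G FRET substrate; after 2 h at room temperature, measure fluorescence.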

Assay [16] shares this target. Put plainly: qHTS assay to identify small molecule antagonists of the glucocorticoid receptor (GR) signaling pathway (AID 720692; active means well fitted inhibition curve with a large enough effect in the signal ratio in the repeat runs, not every such curve was filed as active; the % refers to the signal ratio). The essentials: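 Antagonism was scored as loss of dexamethasone-driven (5 nM final) reporter signal in HeLa cells bearing a glucocorticoid response element–beta-lactamase construct, after 18 h compound exposure at 37 C and 2 h FRET substrate loading.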

A short description of assay [17]: qHTS assay for small molecule disruptors of the mitochondrial membrane potential - cell viability (AID 720634; calls by dose curve; further: nearly all actives have a fitted effect of over 20% in size; further: potency means the concentration at half of the fitted maximal effect). The essentials: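 Cytotoxicity was measured by ATP quantitation in HepG2 wells that had first been treated with compound for 1 hr and stained with m-MPI dye; CellTiter-Glo incubation was 30 min at room temperature.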
Assay [18] in a line: qHTS assay to test for compound auto fluorescence at 590 nm (red) in HepG2 cell free culture (AID 720684). The gist of the method:
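Ex 540 / Em 590 nm read of compound in cell-free MEM (10% FBS). Rose Bengal sodium reference.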

Assay [19] can be described thus: qHTS assay for small molecule agonists of the p53 signaling pathway - cell viability (AID 651633; calls by dose curve; further: nearly all actives have a fitted effect of over 30% in size; further: potency means the concentration at half of the fitted maximal effect). The essentials: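 p53RE-bla cells, seeded at 4,000 per well and rested 5 h at 37 C/5% CO2, received compounds in DMSO for 16 h at 37 C. CellTiter-Glo was then added, and luminescence was read after 30 min at room temperature to gauge cytotoxicity.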
On the % scale 0 is the no-effect control and ±100 the full control effect.

Sequence of Glucocorticoid receptor (Homo sapiens) (P04150 whole entry, looked up): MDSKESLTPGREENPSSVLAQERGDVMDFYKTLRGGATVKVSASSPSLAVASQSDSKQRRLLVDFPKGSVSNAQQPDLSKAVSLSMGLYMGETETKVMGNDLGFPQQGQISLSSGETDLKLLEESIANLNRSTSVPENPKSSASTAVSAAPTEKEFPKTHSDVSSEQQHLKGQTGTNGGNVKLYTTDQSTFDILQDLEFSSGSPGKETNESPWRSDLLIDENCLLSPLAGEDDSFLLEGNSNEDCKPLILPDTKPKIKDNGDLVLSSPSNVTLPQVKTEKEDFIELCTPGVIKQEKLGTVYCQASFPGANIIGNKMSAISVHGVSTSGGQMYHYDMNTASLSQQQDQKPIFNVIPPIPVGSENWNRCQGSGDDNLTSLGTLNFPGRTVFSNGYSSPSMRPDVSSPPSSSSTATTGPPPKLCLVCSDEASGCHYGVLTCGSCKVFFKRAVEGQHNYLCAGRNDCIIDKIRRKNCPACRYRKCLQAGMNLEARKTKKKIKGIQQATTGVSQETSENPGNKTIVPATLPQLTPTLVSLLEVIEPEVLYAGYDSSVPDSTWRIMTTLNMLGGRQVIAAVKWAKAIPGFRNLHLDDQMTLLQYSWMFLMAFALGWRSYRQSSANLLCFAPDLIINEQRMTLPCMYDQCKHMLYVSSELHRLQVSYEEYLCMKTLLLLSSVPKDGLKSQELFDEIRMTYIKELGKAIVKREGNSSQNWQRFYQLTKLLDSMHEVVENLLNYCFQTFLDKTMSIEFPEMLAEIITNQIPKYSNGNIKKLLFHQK

`Nc1ccccc1C(=O)OC/C=C/c1ccccc1`: the Potency result in [1], in assay [2], in assay [6], in assay [9], in assay [12] and in assay [14] was “inactive” throughout. Moreover, the Potency entry in assay [15] and in assay [16] was “inactive” throughout. Besides, the Potency in assay [3] is 19.4 µM (active). Besides, the outcome in [4], in assay [5], in assay [7], in assay [8], in assay [10] and in [11] was inactive. In addition, in assay [13], the compound was classed as inactive.

Turning to `C[C@H]1CC[C@@H]2[C@@H](C)[C@H]3[C@H](C[C@H]4[C@@H]5CC=C6CC(O[C@@H]7O[C@H](CO)[C@H](O)[C@H](O[C@@H]8O[C@H](CO)[C@@H](O)[C@H](O)[C@H]8O)[C@H]7O[C@H]7O[C@@H](C)[C@H](O)[C@@H](O)[C@H]7O)CC[C@]6(C)[C@H]5CC[C@]34C)N2C1` (stereo partly drawn), the Potency was 26.6 µM (active) and 63.1 µM (active) in [2]; 18.8 µM (active) and 70.8 µM (active) in assay [17]; 18.8 µM (active) and 35.5 µM (active) in [3]. Moreover, the compound was called inactive in assay [4], in assay [5], in assay [7], in assay [8], in assay [10] and in assay [11]. The call in assay [18] and in [13] was inactive. For the same compound, the Potency entry in assay [6], in [9], in assay [12] and in [14] was “inactive” in each case.

Take `N#CC(Cl)Cl`: the Potency result in [19], in assay [2], in assay [17], in assay [6], in assay [9] and in [14] was “inactive” in each case. Also, the result in assay [4], in assay [5], in [8], in [10], in assay [11] and in [18] was inactive. Moreover, the outcome in [13] was inactive.

For the compound `CCCCCCCCc1ccc(O)cc1`, the Potency in assay [19] is 12.3 µM (active); in assay [17] it was 15.4 µM (active); in [3] it was 4.89 µM (active). The Potency result in assay [2], in assay [6], in assay [9], in assay [12], in assay [14] and in [15] was “inactive” in each case. Further, the compound was called inactive in [4], in assay [5], in assay [7], in [8], in [10] and in assay [11]. Moreover, the result in assay [18] and in assay [13] was inactive.

For the compound `CN(C)C(=S)S`, the Potency result in assay [19], in [2], in assay [17], in assay [3], in assay [6] and in assay [9] was “inactive” in each case. Also, the Potency entry in [12] and in assay [14] was “inactive” in each case. The outcome in assay [4], in assay [5], in assay [7], in assay [8], in assay [10] and in [11] was inactive. In addition, the outcome in assay [18] and in assay [13] was inactive.

As for `CCOP(=S)(OCC)OC(Cl)C(Cl)(Cl)Cl` (stereo not drawn), the Potency result in [1], in [2], in assay [6], in [9], in assay [12] and in assay [14] was “inactive” each time. Further, the Potency entry in assay [15] was “inactive”. For the same compound, in assay [3], the Potency is 61.1 µM (active). Besides, the call in [4], in assay [5], in assay [7], in [8], in [10] and in [11] was inactive. In addition, the compound was called inactive in assay [13].

With `CN(C)C(=S)[S-].CN(C)C(=S)[S-].[Cu+2]`, the Potency entry in assay [19] and in assay [17] was “inactive” each time. The Potency in assay [2] was 836 nM (active); in [3], 0.592 µM (active). Moreover, the fluorescence, relative to Rose Bengal in assay [4] is 0.166% [at 18.6 µM]. For the same compound, the figures for the fluorescence, % of fluorescein control in assay [5] and in [13] were -0.0148% [at 18.6 µM] and 0.0404% [at 18.6 µM], respectively. Also, the fluorescence, % of triamterene in assay [6] was -0.0228% [at 18.6 µM]. Further, the fluorescence, % of fluorescent control in [7] was 0.0936% [at 18.6 µM]; in [9] it was -0.0097% [at 18.6 µM]; in assay [11] it was 0.0139% [at 18.6 µM]; in assay [12] it was -0.0974% [at 18.6 µM]; in assay [14], 0.125% [at 18.6 µM]. Moreover, the fluorescence, % of fluorescein in assay [8] is -0.0159% [at 18.6 µM]. Further, the activity change in assay [10] is 0.0031% [at 18.6 µM]. Also, in assay [18], the fluorescence, % of Rose Bengal is 0.0949% [at 18.6 µM].
